From the antibiotic and cytotoxicity screens of Wong et al. (2023)
About 1,500 (3.8%) of roughly 39,000 compounds were called active. The full list was thinned out, with actives kept by preference.

What follows are compounds tested on HSkMC (human skeletal muscle cells) (assay: cytotoxicity call (relative viability < 0.9)). Settings: 10 µM.

Structure (SMILES)	cytotoxicity call
COc1ccc(NC(=O)N(C)C[C@H]2OCCCC[C@H](C)Oc3ccc(NS(=O)(=O)c4cccs4)cc3C(=O)N([C@@H](C)CO)C[C@H]2C)cc1	inactive
COCC(=O)Nc1ccc2c(c1)OC[C@@H](C)N(Cc1ccccc1OC)C[C@@H](C)[C@H](OC)CN(C)C2=O	inactive
Oc1cccc(c1)/C/1=C/2\CC/C(=C(\c3cccc(c3)O)c3ccc([nH]3)/C(=C\3/C=CC(=N3)/C(=C\3/C=CC1=N3)c1cccc(c1)O)c1cccc(c1)O)N2	active
C[C@H]1CN([C@@H](C)CO)C(=O)c2cc(NC(=O)NC3CCCCC3)ccc2O[C@H]1CN(C)Cc1ccc(C(=O)Nc2ccccc2N)cc1	inactive
O=C1C=CC(=O)N1c1ccc(O)cc1	active
CC(C)NC(=O)N(C)C[C@H]1Oc2ccc(NS(=O)(=O)c3cn(C)cn3)cc2C(=O)N([C@H](C)CO)C[C@@H]1C	inactive
COc1ccc(S(=O)(=O)Nc2ccc3c(c2)C(=O)N([C@H](C)CO)C[C@@H](C)[C@@H](CN(C)Cc2ccc(C(F)(F)F)cc2)OCCCC[C@H](C)O3)cc1	inactive
C[C@@H]1CN([C@H](C)CO)C(=O)c2cc(NC(=O)Cc3ccccc3)ccc2O[C@@H](C)CCCCO[C@@H]1CN(C)S(=O)(=O)c1cccs1	inactive
C[C@@H]1CN([C@@H](C)CO)C(=O)c2cc(NC(=O)Cc3cn(C)c4ccccc34)ccc2O[C@H]1CN(C)Cc1ccc(C(=O)Nc2ccccc2N)cc1	inactive
Cc1noc(C)c1S(=O)(=O)Nc1ccc2c(c1)C(=O)N([C@H](C)CO)C[C@H](C)[C@H](CN(C)S(C)(=O)=O)OCCCC[C@H](C)O2	inactive
Nc1nc(Cl)nc2c1ncn2[C@H]1C[C@H](O)[C@@H](CO)O1	active
CCCCOc1cc(C(=O)NCCN(CC)CC)c2ccccc2n1.Cl	inactive
C[C@@H]1CN([C@@H](C)CO)C(=O)c2cccc(NC(=O)CCCCCC(=O)Nc3ccccc3N)c2O[C@@H]1CN(C)Cc1ccc(Cl)c(Cl)c1	inactive
C[C@@H]1CN([C@@H](C)CO)C(=O)c2cc(NC(=O)Nc3ccc4c(c3)OCO4)ccc2O[C@@H](C)CCCCO[C@H]1CN(C)Cc1ccc(Cl)c(Cl)c1	inactive
C[C@H](CO)N1C[C@H](C)[C@H](CN(C)CC2CCCCC2)OCCCC[C@H](C)Oc2ccc(NC(=O)Nc3ccccc3)cc2C1=O	active
COC(=O)[C@H](Cc1ccccc1)N1CC2=CCCC=C[C@H]2[C@@H]1[C@@H](O)CCn1cc(CCC(=O)NO)nn1	inactive
COc1cc(C)c(C(=O)Oc2cc(C)c(C(=O)O)c(O)c2)c(O)c1	inactive
Cc1ccc(-c2ccc3c(c2)O[C@@H](CN(C)C(=O)Nc2ccc(C(F)(F)F)cc2)[C@@H](C)CN([C@@H](C)CO)S3(=O)=O)cc1	inactive
C[C@@H]1CN([C@H](C)CO)C(=O)c2cc(NC(=O)Nc3ccc(C(F)(F)F)cc3)ccc2O[C@@H]1CN(C)S(=O)(=O)c1ccc(F)cc1	active
COc1cccc(S(=O)(=O)Nc2ccc3c(c2)[C@H]2C[C@@H](CC(=O)NCCc4ccccc4)O[C@H](CO)[C@H]2O3)c1	active
CCS(=O)(=O)N[C@H]1C=C[C@@H](CC(=O)NCc2ccc(Cl)cc2)O[C@@H]1CO	inactive
N#CC1(C#N)[C@H](c2ccccc2)[C@@H]1C(N)=O	inactive

Structure (SMILES)	cytotoxicity call
c1cnc2c(SCc3nc4ccccc4s3)cccc2c1	active
Cc1noc(C)c1S(=O)(=O)Nc1ccc2c(c1)CC(=O)N([C@@H](C)CO)C[C@H](C)[C@@H](CN(C)CC1CC1)O2	inactive
CO[C@H]1O[C@H](CO)[C@@H](OC(=O)Nc2ccc3c(c2)OCO3)[C@@H]2OC(=O)[C@H](Cc3cccc(Br)c3)C/C=C/C[C@@H](Cc3cccc(Br)c3)C(=O)O[C@@H]12	inactive
CC(C)(C)[S@@](=O)N1Cc2cc(C(=O)N3CCc4ccccc4C3)nc(-c3cccc(-c4ccncc4)c3)c2[C@H]1CCO	inactive
CO[C@H]1CN(C)C(=O)c2ccc(NC(C)=O)cc2OC[C@@H](C)N(S(=O)(=O)c2cn(C)cn2)C[C@@H]1C	inactive
C[C@@H]1CN([C@@H](C)CO)C(=O)c2cccc(NC(=O)Nc3ccc(F)cc3)c2O[C@@H]1CN(C)Cc1ccc(C(F)(F)F)cc1	inactive
C[C@H]1CN([C@@H](C)CO)C(=O)c2cccc(NC(=O)Nc3ccc(C(F)(F)F)cc3)c2O[C@@H]1CN(C)C(=O)Nc1ccc2c(c1)OCO2	active
C[C@H](CO)N1C[C@H](C)[C@H](CN(C)S(=O)(=O)c2cn(C)cn2)Oc2c(NC(=O)Nc3ccc4c(c3)OCO4)cccc2C1=O	inactive
C[C@@H]1CN([C@H](C)CO)C(=O)c2cc(NC(=O)NC3CCCCC3)ccc2O[C@@H](C)CCCCO[C@@H]1CN(C)Cc1ccc(C(F)(F)F)cc1	inactive
C[C@H]1CN([C@@H](C)CO)C(=O)Cc2cc(NS(=O)(=O)c3ccc(Cl)cc3)ccc2O[C@H]1CN(C)S(=O)(=O)c1cn(C)cn1	inactive
C[C@H]1CN([C@@H](C)CO)C(=O)c2cc(NC(=O)Nc3cccc4ccccc34)ccc2O[C@@H]1CN(C)C(=O)Nc1cccc2ccccc12	inactive
C[C@@H]1CN([C@@H](C)CO)C(=O)c2cc(NC(=O)C3CCCCC3)ccc2O[C@@H]1CN(C)Cc1ccc(C(F)(F)F)cc1	inactive
C=CCC[C@@H](Cc1ccc(F)cc1)C(=O)O[C@@H](CNC(=O)[C@@H](CC=C)CC(=O)N(CCO)Cc1ccccc1)c1ccccc1	active
C[C@@H]1CN([C@@H](C)CO)C(=O)c2cc(NC(=O)C3CC3)ccc2O[C@H]1CN(C)C(=O)Nc1ccc2c(c1)OCO2	inactive
C[C@H](CO)N1C[C@H](C)[C@H](CN(C)Cc2ccc(C(F)(F)F)cc2)Oc2ccc(NS(=O)(=O)c3ccc(Cl)cc3)cc2C1=O	active
C[C@@H]1CN([C@H](C)CO)C(=O)c2cccc(NC(=O)Nc3ccc(F)cc3)c2O[C@H]1CN(C)C(=O)Nc1ccc(C(F)(F)F)cc1	inactive
CCS(=O)(=O)NCC[C@@H]1CC[C@@H](NC(=O)Cc2ccccn2)[C@H](CO)O1	inactive
COCC(=O)N1C[C@@H](C)[C@@H](OC)CN(C)C(=O)c2cc(NC(=O)c3ccc(F)cc3)ccc2OC[C@H]1C	inactive
C[C@@H]1CN([C@@H](C)CO)C(=O)c2cccc(NC(=O)CCCCCC(=O)Nc3ccccc3N)c2O[C@H]1CN(C)S(=O)(=O)c1cn(C)cn1	inactive
C[C@@H]1CCCCO[C@H](CN(C)C(=O)Nc2ccc(C(F)(F)F)cc2)[C@H](C)CN([C@H](C)CO)C(=O)c2cc(NS(=O)(=O)c3ccccc3)ccc2O1	inactive
COc1ccc(S(=O)(=O)Nc2ccc3c(c2)C(=O)N([C@H](C)CO)C[C@H](C)[C@@H](CN(C)Cc2ccc(-c4ccccc4)cc2)O3)cc1	inactive
